# Records with an inconclusive call do not appear. A number with no mark means an inactive call. The source made the active and inactive calls. Calls follow the shape of the full dose curve.
# Assay: p53 small molecule agonists, cell-based qHTS assay with rat liver microsomes: qHTS cell viability counter screen (AID 1963580); also: nearly all actives have a fitted effect of over 45% in size
# Details: p53RE-bla HCT-116 + rat microsomes, ATP viability, 16 h; series mostly up to 66 µM; activity change, negative = cytotoxicity: at the top concentration
# Source text: National Center for Advancing Translational Sciences [NCATS]
# Division of Preclinical Innovation [DPI]
# U.S. Environmental Protection Agency [EPA]
# National Institutes of Environmental Health Sciences [NIEHS]
# National Toxicology Program [NTP]
# U.S. Food and Drug Administration [FDA]
# p53, a tumor suppressor protein, is activated following cellular insult, including DNA damage and other cellular stresses. The activation of p53 regulates cell fate by inducing DNA repair, cell cycle arrest, apoptosis, or cellular senescence. The activation of p53, therefore, is a good indicator of DNA damage and other cellular stresses. The CellSensor p53RE-bla HCT-116 cell line contains a stably integrated beta-lactamase reporter gene under control of the p53 response elements. The activation of the reporter gene under culture conditions can be detected by fluorescence intensity. This cell line was used to screen the Tox21 10K compound library in the condition of presence of rat liver microsomes and to identify agonists that activate the p53 signaling pathway after in vitro metabolic activation (Ooka et al., Archive of Toxicology 96:1975-1987, 2022). The cytotoxicity of the Tox21 compound library against the p53 RE-bla HCT-116 cell line was tested in parallel by measuring the intra cellular ATP content in the same wells.
# Tox21 Assay Protocol Summary:
# The p53RE-bla cells were dispensed at 4,000cells/3ul/well in 1536-well black-clear bottom plates. After the assay plates were incubated at 37 C, 5% CO2 incubator for 5 hours, 23 nL of compounds dissolved in DMSO, positive controls or DMSO only was transferred to the assay plate. Following compound addition, 3 uL of rat liver microsomes (Molecular Toxicology, Boone, NC) at final concentration of 0.5 mg/mL and 1uL of B-Nicotinamide adenine dinucleotide 2'-phosphate (NADPH) at final concentration of 0.5 mg/mL were transferred to the assay plate. The plates were incubated at 37 C for 16 hours. 1 uL of LiveBLAzer detection mixture was added to each well and the plates were incubated at room temperature in the dark for 2 h. Fluorescence intensity at 460 and 530 nm emission and 405 nm excitation were measured by an Envision plate reader. For cell viability readout that measures cytotoxicity, 4 ul/well of CellTiter-Glo reagent was added into the assay plates using a Flying Reagent Dispenser. After 30 min incubation at room temperature, the luminescence intensity in the plates was measured using a ViewLux plate reader.
# % is scaled to controls: 0 for no effect and ±100 for the full control effect.
Compound,"activity change, negative = cytotoxicity",Potency
CC(=O)OCCN(CCOC(C)=O)c1ccc(N=Nc2ccc([N+](=O)[O-])cc2C#N)cc1,0.62%,–
O=[N+]([O-])c1ccccc1CCO,-0.67%,–
CN(C)N=Nc1ccccc1,-14.6%,–
O=C1NCCN1CCO,2.3%,–
CCC(C(=O)OCCOCCN(CC)CC)c1ccccc1 (stereo not given),-1.57% [at 30.3 µM],–
CCCc1cc(C(N)=S)ccn1,8.17% [at 30.3 µM],–
COc1cccc(OC)c1C(=O)N[C@@H]1C(=O)N2[C@@H]1SC(C)(C)[C@@H]2C(=O)O,-17.2% [at 30.3 µM],–
Nc1c(S(=O)(=O)O)cc(Br)c2c1C(=O)c1ccccc1C2=O,–,inactive
CCNc1cc(O)ccc1C,0.497%,–
Cc1cc(O)c(Cl)cc1C,0%,–
O=C1OC2(c3ccc(O)cc3Oc3cc(O)ccc32)c2ccccc21,–,inactive
O=S(=O)(O)c1ccccc1O,5.53%,–
CC(C)CCCCCCCCCCCCCCC(=O)O,-13.6%,–
COCCCOc1cc(C[C@@H](C[C@H](N)[C@@H](O)C[C@H](C(=O)NCC(C)(C)C(N)=O)C(C)C)C(C)C)ccc1OC,-4.47% [at 30.3 µM],–
C/C=C(\C)C(=O)OC/C=C(\C)CCC=C(C)C,0.411%,–
COC(C)(C)CCO,13.9%,–
CCC(C)CO (stereo not given),–,inactive
CC(C)CCCCOC(=O)c1ccccc1C(=O)OCCCCC(C)C,2.99%,–
CCCC=O,-7.2%,–
CC(C)(CCC(=O)O)C(=O)O,-0.652%,–

Compound,"activity change, negative = cytotoxicity",Potency
CCOC(=O)c1ccccc1C,5.19%,–
O=C1CC2(CCCC2)CC(=O)N1CCCCN1CCN(c2ncccn2)CC1,–,inactive
CC(=O)OC/C=C/c1ccccc1,-10.6%,–
CN(CCOc1ccc(CC2SC(=O)NC2=O)cc1)c1ccccn1 (stereo not given),–,inactive
O=C1Cc2cc(Cl)ccc2N1,2.52% [at 30.3 µM],–
C=CCS(=O)(=O)O,14.3%,–
c1ccc(Nc2cccc3ccccc23)cc1,-23.2%,–
Cc1c(O)cccc1C(=O)N[C@@H](CSc1ccccc1)[C@H](O)CN1C[C@H]2CCCC[C@H]2C[C@H]1C(=O)NC(C)(C)C,-2.82% [at 30.3 µM],–
N=C(N)c1ccccc1,26.6%,–
COc1ccccc1N=Nc1c(S(=O)(=O)O)cc2cc(S(=O)(=O)O)cc(NC(C)=O)c2c1O,4.79%,–
C=C1C[C@]23C[C@@]1(O)CC[C@H]2[C@@]12C=C[C@H](O)[C@@](C)(C(=O)O1)[C@H]2[C@@H]3C(=O)O,–,inactive
O=C(O)C(=O)Nc1cccc(-c2nn[nH]n2)c1,5.87% [at 30.3 µM],–
NCC1CCCC(CN)C1 (stereo not given),-8.11%,–
IC(I)I,-7.85%,–
CC(C)OC(=O)C(O)(CC(=O)O)CC(=O)O,1.92%,–
O=S(=O)(Oc1ccc(Cl)cc1Cl)c1ccccc1,–,inactive
CC(=O)C1(C)CC2=C(CCCC2(C)C)CC1C (stereo not given),-0.731%,–
C[C@@H]1CCN(C(=O)[C@H](CCCN=C(N)N)NS(=O)(=O)c2cccc3c2NC[C@H](C)C3)[C@@H](C(=O)O)C1,1.24% [at 30.3 µM],–
OCc1ccccc1O,-4.54% [at 30.3 µM],–
CC(C)COC(=O)c1ccc(N)cc1,4.58% [at 30.3 µM],–
